The nature of experiment [1]: qHTS assay to identify small molecule antagonists of the estrogen receptor alpha (ER-alpha) signaling pathway using the BG1 cell line in the presence of 0.1 nM 17-beta-estradiol - cell viability counter screen (AID 1259241). Note: nearly all actives have a fitted effect of over 40% in size. In outline: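 CellTiter-Fluor read (30 min, 37C) on ER-alpha/ERE-luc VM7Luc4E2 cells; 22 hr compound treatment; agonist 0.1 nM E2 final; same-well multiplex.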
Background: In qHTS, concentration-response curves come from the screen itself.

Experiment [2] in a line: qHTS assay to identify small molecule antagonists of the androgen receptor (AR) signaling pathway using the MDA cell line in the presence of 0.5 nM R1881 - cell viability counter screen (AID 1259242). Note: nearly all actives have a fitted effect of over 45% in size. In outline: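 Steps: plate MDA-kb2 cells, rest 5 hr at 37C without CO2; pin in compounds in DMSO; add R1881 to 0.5 nM final; incubate 16 hr; add CellTiter-Fluor, 30 min; read fluorescence.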

Experiment [3] concerns the target Androgen receptor (Homo sapiens) (UniProt P10275). The experiment can be described thus: qHTS assay to identify small molecule antagonists of the androgen receptor (AR) signaling pathway using the MDA cell line in the presence of 0.5 nM R1881 (AID 1259243). Note: nearly all actives have a fitted effect of over 50% in size. The method, boiled down: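 Stably transfected MDA-kb2 cells express luciferase from an MMTV promoter bearing both AR and GR response elements. Compounds plus 0.5 nM R1881 (final) were incubated 16 hr at 37C without CO2, then luminescence measured.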

The nature of experiment [4]: qHTS assay to identify small molecule HDAC inhibitors (AID 1259364).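 Note: wild-type HCT-116 cells with endogenous class I/II HDAC activity; top concentration of the series differs between compounds; nearly all actives have a fitted effect of over 45% in size.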 The method, boiled down:
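Cells (HCT-116, wild type) are seeded at 1,500 per well, incubated overnight, treated with compound in DMSO for 2 hr, then developed with HDAC-Glo I/II reagent for 30 min at room temperature.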

A short description of experiment [5]: qHTS assay to identify small molecule HDAC inhibitors - cell viability counter screen (AID 1259365). Note: series mostly up to about 92 µM; nearly all actives have a fitted effect of over 50% in size. In outline:
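To flag cytotoxic hits, 1,500 wild-type HCT-116 cells per well, plated the day before, receive test compounds for 2hr at 37 C before CellTiter-Glo reagent and a luminescence read.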

The nature of experiment [6]: qHTS assay to identify small molecule antagonists of the sonic hedgehog signaling (Shh) pathway - cell viability counter screen (AID 1259367). Note: nearly all actives have a fitted effect of over 55% in size. In outline: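 Tox21 library chemicals were tested on a Gli1-Luc NIH/3T3 clone (2,000 cells/well) stimulated by conditioned medium; viability was quantified as fluorescence from CellTiter-Fluor reagent added at 23 hr.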
Experiment [7] can be described thus: qHTS assay to identify small molecule agonists of the sonic hedgehog signaling (Shh) pathway (AID 1259368; calls by dose curve;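 note: NIH/3T3-derived 3T3Gli1-Luc cells carrying a stable Gli1-driven firefly luciferase reporter; series mostly up to about 92 µM; nearly all actives have a fitted effect of over 15% in size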). In outline: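 Cells of a mouse NIH/3T3 clone stably expressing luciferase under the Gli1 transcriptional response element are exposed to test chemicals for 24 hr at 37 C. Pathway activation is detected as a rise in luminescence.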
Experiment [8] in a line: qHTS assay to identify small molecule antagonists of the sonic hedgehog signaling (Shh) pathway (AID 1259369; calls by dose curve; note: nearly all actives have a fitted effect of over 45% in size; note: potency is the fitted concentration of half-maximal effect). The method, boiled down: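 Cells are plated and held 4hr at 37 C, compounds (DMSO) are pinned in, conditioned medium is added to stimulate the pathway, and after 24hr luciferase reagent is added for 30min before luminescence is read.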
In experiment [9] the target is Estrogen receptor beta (Homo sapiens) (UniProt Q92731). The experiment can be described thus: qHTS assay to identify small molecule agonists of the estrogen receptor beta (ER-beta) signaling pathway (AID 1259377; active = well fitted activation curve with a large enough effect in the signal ratio in the repeat runs, not every such curve was filed as active; the % refers to the signal ratio). In outline:
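Screening used GripTite ER-beta-UAS-bla cells held in 2% charcoal-stripped FBS medium. After overnight (16 hr) compound incubation at 37C, beta-lactamase activity was detected with a FRET substrate by fluorescence.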

For experiment [10] the target is unchanged. The experiment can be described thus: qHTS assay to identify small molecule antagonists of the estrogen receptor beta (ER-beta) signaling pathway (AID 1259378; active = well fitted inhibition curve with a large enough effect in the signal ratio in the repeat runs, not every such curve was filed as active; the % refers to the signal ratio). In outline: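 ER-beta-UAS-bla HEK293T cells in 2% charcoal-stripped FBS medium treated with compound plus 1nM final 17-beta-estradiol for 16 hr at 37C. Beta-lactamase reporter read by FRET substrate fluorescence after 2 hours at room temperature.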

Experiment [11] addresses Androgen receptor (Homo sapiens) (UniProt P10275). The experiment can be described thus: qHTS assay to identify small molecule agonists of the androgen receptor (AR) signaling pathway in the presence of an antagonist (AID 1259381; calls by dose curve; note: nearly all actives have a fitted effect of over 15% in size). The method, boiled down: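 Agonist-mode confirmation screen: human MDA-kb2 cells stably expressing luciferase under an MMTV promoter bearing AR and GR response elements, co-treated with 3.0uM nilutamide (final). Luminescence measured after 16hr compound incubation.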

Experiment [12] can be described thus: qHTS assay to identify small molecule agonists or antagonists of the thyroid stimulating hormone receptor (TSHR) signaling pathway - wild type cell line counter screen (AID 1259384; calls by dose curve). The method, boiled down: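 Wild-type Hek293 cells, 800/well, 18 h at 37C, then compound with Ro20-1724 for 30 min RT. cAMP by HTRF (cAMP-d2/anti-cAMP cryptate), 1 h RT, fluorescence read. 15 concentrations, triplicates.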

In experiment [13] the target is Thyrotropin receptor (Homo sapiens) (UniProt P16473). The experiment can be described thus: qHTS assay to identify small molecule antagonists of the thyroid stimulating hormone receptor (TSHR) signaling pathway (AID 1259385; calls by dose curve; note: nearly all actives have a fitted effect of over 20% in size). In outline:
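TSHR-HEK293 cells (800/well) plated 18 h, then compounds with Ro20-1724 and TSH at 1.5 ng/mL final, 30 min at room temperature. cAMP quantified by HTRF (cAMP-d2/anti-cAMP-cryptate, 1 h); 15 concentrations in triplicate.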

Experiment [14] can be described thus: qHTS assay to identify small molecule agonists of the sonic hedgehog signaling (Shh) pathway - cell viability counter screen (AID 1259366). Note: nearly all actives have a fitted effect of over 50% in size. In outline:
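Fluorescence from CellTiter-Fluor reports live cells in this counter screen. NIH/3T3-derived Gli1-Luc reporter cells receive test compounds for 24hr at 37C; reagent goes in at 23hr.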

The nature of experiment [15]: qHTS assay to identify small molecule agonists of the androgen receptor (AR) signaling pathway in the presence of an antagonist - cell viability counter screen (AID 1259379).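 Note: MDA-kb2 human breast cancer cells carrying an MMTV luciferase reporter; series mostly up to about 92 µM; nearly all actives have a fitted effect of over 25% in size.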 In outline:
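Cytotoxicity is assessed by CellTiter-Fluor in MDA-kb2 cells carrying an MMTV-driven luciferase reporter. Cells receive 3.0uM nilutamide plus compounds at 15 concentrations and incubate 16 hr at 37C without CO2 before fluorescence reading.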

The target in experiment [16] is Estrogen receptor (Homo sapiens) (UniProt P03372). The experiment can be described thus: qHTS assay to identify small molecule antagonists of the estrogen receptor alpha (ER-alpha) signaling pathway using the BG1 cell line in the presence of 0.1 nM 17-beta-estradiol (AID 1259244). Note: nearly all actives have a fitted effect of over 50% in size. In outline:
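Antagonist mode: compounds in DMSO are pinned onto VM7Luc4E2 reporter cells, 0.1 nM final 17beta-estradiol is added, and after 22 h at 37C luciferase luminescence is measured with ONE-Glo.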

Experiment [17] is described as follows: qHTS assay to identify small molecule agonists of the estrogen receptor beta (ER-beta) signaling pathway - cell viability counter screen (AID 1259380). Note: nearly all actives have a fitted effect of over 30% in size. Note: potency is the fitted concentration of half-maximal effect. In outline:
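Cytotoxicity is measured in parallel with the reporter screen: after 16 hr compound exposure at 37C and a 2 hr LiveBLAzer step, CellTiter-Glo is added to the same ER-beta-UAS-bla HEK293T wells and luminescence read after 30 min.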

A short description of experiment [18]: qHTS assay to identify small molecule antagonists of the estrogen receptor beta (ER-beta) signaling pathway - cell viability counter screen (AID 1259382). Note: series mostly up to about 92 µM; nearly all actives have a fitted effect of over 55% in size. In outline:
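Cytotoxicity counter screen multiplexed with the beta-lactamase antagonist assay: GripTite HEK293T ER-beta-bla cells were treated 16 hr with test chemicals in the presence of 1nM 17-beta-estradiol, and viability was measured by CellTiter-Glo.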

Experiment [19] addresses Estrogen receptor (Homo sapiens) (UniProt P03372). Nature of the experiment: qHTS assay to identify small molecule agonists of the estrogen receptor alpha (ER-alpha) signaling pathway in the presence of an antagonist (AID 1259383; calls by dose curve; note: top concentration of the series differs between compounds; nearly all actives have a fitted effect of over 15% in size). In outline:
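Agonist-mode confirmation in the presence of the ER antagonist ICI-182,780 at 10.0nM final. Breast-derived VM7Luc4E2 reporter cells were exposed to compounds for 22hr, and ERE-driven luciferase was quantified by luminescence.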

Inconclusive results are not listed. Active and inactive are the calls of the source. Unless noted, calls come from the whole dose curve; as a rule, active = well fitted curve in the direction sought with a large enough effect in the repeat runs; inconclusive = weak or mixed curves; inactive = no such curve, though single readings can be large; an effect the other way counts as inactive or inconclusive.

Chain of Estrogen receptor (Homo sapiens) (P03372 whole entry, looked up): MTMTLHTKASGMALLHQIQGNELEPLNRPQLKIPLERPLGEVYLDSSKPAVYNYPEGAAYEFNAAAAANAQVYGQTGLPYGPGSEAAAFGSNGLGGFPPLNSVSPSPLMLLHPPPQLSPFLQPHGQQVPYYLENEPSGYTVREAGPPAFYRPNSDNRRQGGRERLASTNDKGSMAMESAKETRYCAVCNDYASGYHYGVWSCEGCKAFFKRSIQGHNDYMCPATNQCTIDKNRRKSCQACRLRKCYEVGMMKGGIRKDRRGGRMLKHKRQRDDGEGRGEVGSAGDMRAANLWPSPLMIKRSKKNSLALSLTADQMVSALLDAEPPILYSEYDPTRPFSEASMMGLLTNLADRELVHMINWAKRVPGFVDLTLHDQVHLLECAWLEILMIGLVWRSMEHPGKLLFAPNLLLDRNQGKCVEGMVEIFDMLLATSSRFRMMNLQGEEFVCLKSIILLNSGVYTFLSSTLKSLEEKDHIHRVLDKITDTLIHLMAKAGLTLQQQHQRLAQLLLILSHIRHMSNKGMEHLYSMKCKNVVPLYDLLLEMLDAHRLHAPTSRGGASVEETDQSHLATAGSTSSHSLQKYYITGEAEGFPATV
Chain of Estrogen receptor beta (Homo sapiens) (Q92731 whole entry, looked up): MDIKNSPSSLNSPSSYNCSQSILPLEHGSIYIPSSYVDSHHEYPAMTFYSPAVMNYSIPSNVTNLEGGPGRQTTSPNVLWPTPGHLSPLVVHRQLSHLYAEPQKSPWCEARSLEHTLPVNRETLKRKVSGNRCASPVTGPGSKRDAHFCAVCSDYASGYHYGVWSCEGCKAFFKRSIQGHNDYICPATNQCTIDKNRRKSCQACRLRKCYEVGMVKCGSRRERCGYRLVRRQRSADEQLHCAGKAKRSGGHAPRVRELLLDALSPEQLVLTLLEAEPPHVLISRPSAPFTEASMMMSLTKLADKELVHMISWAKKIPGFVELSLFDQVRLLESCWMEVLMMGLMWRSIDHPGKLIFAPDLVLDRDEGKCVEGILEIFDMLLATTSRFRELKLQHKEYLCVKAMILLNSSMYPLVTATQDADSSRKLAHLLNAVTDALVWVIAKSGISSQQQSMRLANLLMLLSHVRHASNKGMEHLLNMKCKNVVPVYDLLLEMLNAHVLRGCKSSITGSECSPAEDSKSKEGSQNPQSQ
Chain of Androgen receptor (Homo sapiens) (P10275 whole entry, looked up): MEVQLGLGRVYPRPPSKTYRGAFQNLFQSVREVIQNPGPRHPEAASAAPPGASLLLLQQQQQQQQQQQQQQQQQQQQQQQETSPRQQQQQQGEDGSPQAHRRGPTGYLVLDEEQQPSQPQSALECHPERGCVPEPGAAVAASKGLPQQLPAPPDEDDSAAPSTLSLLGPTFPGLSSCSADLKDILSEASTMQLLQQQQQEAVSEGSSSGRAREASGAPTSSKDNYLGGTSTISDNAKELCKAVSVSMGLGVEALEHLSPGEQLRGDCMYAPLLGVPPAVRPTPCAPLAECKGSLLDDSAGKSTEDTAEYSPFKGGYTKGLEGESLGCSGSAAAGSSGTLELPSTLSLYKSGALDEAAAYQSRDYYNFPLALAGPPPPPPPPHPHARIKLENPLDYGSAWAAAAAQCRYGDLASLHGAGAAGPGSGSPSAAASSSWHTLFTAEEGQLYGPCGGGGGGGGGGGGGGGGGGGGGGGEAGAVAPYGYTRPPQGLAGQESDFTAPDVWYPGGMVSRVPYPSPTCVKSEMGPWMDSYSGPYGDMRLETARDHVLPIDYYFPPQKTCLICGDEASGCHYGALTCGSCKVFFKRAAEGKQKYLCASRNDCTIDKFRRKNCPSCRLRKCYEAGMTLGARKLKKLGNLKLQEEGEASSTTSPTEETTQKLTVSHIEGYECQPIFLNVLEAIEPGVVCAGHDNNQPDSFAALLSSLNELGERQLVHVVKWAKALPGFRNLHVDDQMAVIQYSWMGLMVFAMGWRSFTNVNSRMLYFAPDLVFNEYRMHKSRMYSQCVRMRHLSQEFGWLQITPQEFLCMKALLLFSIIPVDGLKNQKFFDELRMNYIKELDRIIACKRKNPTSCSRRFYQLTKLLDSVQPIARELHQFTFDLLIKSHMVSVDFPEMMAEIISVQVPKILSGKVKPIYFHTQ
Chain of Thyrotropin receptor (Homo sapiens) (P16473 whole entry, looked up): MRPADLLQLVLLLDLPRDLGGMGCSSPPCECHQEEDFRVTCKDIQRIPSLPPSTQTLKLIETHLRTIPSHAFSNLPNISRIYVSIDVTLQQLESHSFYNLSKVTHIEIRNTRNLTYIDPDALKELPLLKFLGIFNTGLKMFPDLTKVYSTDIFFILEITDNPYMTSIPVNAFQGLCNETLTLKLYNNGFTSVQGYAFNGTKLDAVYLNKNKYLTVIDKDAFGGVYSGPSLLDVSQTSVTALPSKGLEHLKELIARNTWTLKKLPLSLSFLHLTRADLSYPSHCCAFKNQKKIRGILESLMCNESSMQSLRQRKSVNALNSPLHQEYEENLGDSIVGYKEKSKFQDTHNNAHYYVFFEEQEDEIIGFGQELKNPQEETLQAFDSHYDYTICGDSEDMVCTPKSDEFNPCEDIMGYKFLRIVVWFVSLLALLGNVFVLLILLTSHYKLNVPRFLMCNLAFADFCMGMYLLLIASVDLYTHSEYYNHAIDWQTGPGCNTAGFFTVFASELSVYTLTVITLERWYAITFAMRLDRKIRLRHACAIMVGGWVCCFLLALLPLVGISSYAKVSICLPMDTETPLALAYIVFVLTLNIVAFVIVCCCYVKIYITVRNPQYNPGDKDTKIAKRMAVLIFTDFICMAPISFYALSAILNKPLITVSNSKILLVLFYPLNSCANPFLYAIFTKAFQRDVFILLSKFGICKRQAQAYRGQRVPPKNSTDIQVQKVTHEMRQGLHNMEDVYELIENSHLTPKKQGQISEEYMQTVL

For the compound `CCCN(C1CCN(C(=O)C2CCNCC2)CC1)[C@@H]1CCc2ccc(OC)cc2C1`, the Potency entry in [1], in experiment [2], in experiment [3], in experiment [4], in experiment [6] and in [7] was “inactive” each time. Also, the Potency entry in [9], in [10], in experiment [11] and in experiment [13] was “inactive” throughout. In addition, the compound was classed as inactive in experiment [5] and in experiment [12]. In addition, the Potency in experiment [8] was 4.33 µM (active).
For the compound `NCCOCCOCCN`, the Potency result in [1], in experiment [2], in experiment [3], in experiment [4], in [14] and in [6] was “inactive” in each case. For the same compound, the Potency entry in experiment [7], in experiment [8], in experiment [9], in [10], in [15] and in experiment [11] was “inactive” throughout. Besides, the Potency entry in experiment [13] was “inactive”. The result in [5] and in experiment [12] was inactive.
On to `CCCC1CCOC(C)S1` (stereo unspecified), for which the Potency result in experiment [1], in experiment [2], in [3], in experiment [16], in experiment [4] and in experiment [14] was “inactive” each time. The Potency result in experiment [6], in experiment [7], in experiment [9], in experiment [15], in [17] and in experiment [11] was “inactive” throughout. Also, the Potency entry in [18], in experiment [19] and in [13] was “inactive” in each case. Besides, the call in experiment [5] and in experiment [12] was inactive.
`CCCOC(C)=O`: the Potency entry in experiment [1], in [2], in experiment [3], in experiment [16], in experiment [4] and in experiment [14] was “inactive” each time. Moreover, the Potency result in experiment [6], in experiment [7], in experiment [8], in [9], in [10] and in experiment [15] was “inactive” each time. Also, the Potency result in experiment [17], in experiment [11], in experiment [18], in experiment [19] and in experiment [13] was “inactive” in each case.
With `O=C(O)c1cccc(C(=O)O)c1C(=O)O`, the Potency result in [1], in experiment [2], in experiment [3], in [16], in [4] and in experiment [14] was “inactive” throughout. Also, the Potency entry in experiment [6], in experiment [7], in experiment [8], in experiment [15], in experiment [11] and in experiment [19] was “inactive” each time. Also, the Potency result in [13] is “inactive”. The compound was classed as inactive in [5] and in experiment [12]. The Potency in experiment [17] is 13.8 µM (active).
As to `O=C(c1ccco1)N1CCNCC1`, the Potency entry in [1], in experiment [2], in experiment [3], in experiment [16], in experiment [4] and in experiment [14] was “inactive” each time. In addition, the Potency entry in experiment [7], in experiment [8], in experiment [9], in experiment [10], in experiment [15] and in experiment [17] was “inactive” in each case. Also, the Potency entry in experiment [11], in experiment [18], in experiment [19] and in experiment [13] was “inactive” each time. In addition, the result in experiment [5] and in [12] was inactive.
Take `Nc1ccc(F)cc1F`: the Potency result in [1], in [2], in experiment [3], in experiment [16], in experiment [14] and in [6] was “inactive” each time. For the same compound, the Potency entry in experiment [7], in [8], in [9], in experiment [10], in experiment [15] and in [17] was “inactive” throughout. For the same compound, the Potency entry in [11], in [18], in [19] and in experiment [13] was “inactive” throughout. The compound was called inactive in experiment [5] and in experiment [12].
Take `CCCCCCCCOCCCN`: the Potency result in experiment [1], in experiment [2], in experiment [3], in experiment [16], in experiment [4] and in [7] was “inactive” each time. Also, the Potency entry in [15], in experiment [11], in [19] and in [13] was “inactive” throughout. In addition, in [8], the Potency is 30.6 µM (active). Further, the result in [12] was inactive.

Source of the values: PubChem BioAssay (Tox21).
